The record followed here is PubChem BioAssay (NCI).

Values joined by “and” are separate entries in the source; they are usually repeats but may differ in a detail not shown here. Identical values can stand only once. This is part of a sample that, as a whole, favours compounds with a hit. Of some 83,000 tested, about 20% had one in any assay.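 The test compound was applied at a single concentration to cells in 96-well plates for 48 hours, and percent growth was recorded.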 Active and inactive are the calls of the source. Rule for the calls: active = growth percent below 10; inactive = the rest.

The test system of the test is T-47D breast. As to the kind of experiment: NCI-60 one-dose screen, 48 h (100 = growth as untreated, 0 = no growth, -100 = all killed). The conditions noted are these: 10 µM unless noted.
Regarding `COc1ccc(-c2cc(C(=O)OCc3ccc(Br)cc3)nn2-c2ccc(S(C)(=O)=O)cc2)cc1OC`, the growth was 48.4% (inactive). As for `CCc1ccccc1-c1nc(CN[C@@H]2C[C@@H]3C[C@H]([C@H]2C)C3(C)C)c(C)o1`, the figure is -60.3% (active); as for `O=C(CSc1nnc(-c2ccc(-c3nc4ccc(Cl)cc4[nH]3)cc2)o1)Nc1ccccc1`, 93.3% (inactive). As for `CCCCCCCOc1ccc(S(=O)(=O)Nc2ccc(C)c(F)c2C(=O)O)cc1`, the figure is 93.9% (inactive); as for `CCc1ccccc1NC(=O)N/C(N)=N/c1nc2ccccc2s1`, 55.8% (inactive); as for `OC(c1ccccc1)(c1ccccc1)C1CCN(c2ccc3nnc(Cl)n3n2)CC1`, 9.47% (active). The result for `Cc1ccc(S(=O)(=O)N(CCn2ccnc2[N+](=O)[O-])CCn2ccnc2[N+](=O)[O-])cc1` reads 100% (inactive); that for `O=C(c1ccc(Cl)cc1)C1[C@H](c2ccccc2Cl)[C@@H](c2ccccc2)NC12C(=O)Nc1ccccc12` (some centres undefined), -6.74% (active). For `CS(=O)(=O)Nc1cccc(-n2cnc3cc(-c4ccc(O)cc4)ccc32)c1`, the growth is 49.1% (inactive). On to `CC(C)(C)C(=O)c1c2c(c3ccc4c5ccccc5ccc4n13)C(=O)c1ccccc1C2=O`, for which the growth was 95.6% (inactive). Regarding `COc1ccc(CCC2NCCc3c(Br)c4c(c(OC)c32)OCO4)cc1` (centres undefined), the growth is 31.2% (inactive). The result for `O=C(Nc1ccc(Br)cc1)Nc1ccc(-c2ccc3c(c2)NC(=O)/C3=C\c2ccc[nH]2)cc1` reads 12.1% (inactive); that for `O=C(Nc1nc2ccccc2s1)Nc1ccccc1Cl`, 68% (inactive); that for `CN(C)c1nc(NCCNS(=O)(=O)c2ccc(C(=O)/C=C/c3ccc(Cl)cc3)cc2)nc(N2CCOCC2)n1`, 10.3% (inactive). As for `COc1cncc(-c2ccc3ncnc(N4CCc5ccc(Cl)cc54)c3c2)c1`, the figure is 14.1% (inactive). On to `CC(C)(C)c1ccc(OCc2nc3ccccc3n2-c2cccc(N)c2)cc1`, for which the growth was 32.3% (inactive) and 99.1% (inactive). The result for `Cc1ccc(S(=O)(=O)Nc2ccc(-c3ccc4c(c3)NC(=O)/C4=C\c3ccc[nH]3)cc2)cc1` reads 18.8% (inactive). The result for `N#CC1=C(c2ccco2)Nc2c(c(-c3ccccc3)nn2-c2ccccc2)C12C(=O)Nc1ccc(Cl)cc12` (centres undefined) reads 26.6% (inactive). The result for `CCOc1ccccc1NC(=O)N/C(N)=N/c1nc2ccccc2s1` reads 41.5% (inactive). Consider `OC1CCC(Cn2c(C(F)(F)F)cc3c(Cl)ncnc32)CC1` (centres undefined), for which the growth is 82% (inactive).

In the case of `CC[C@]12C=CCN3CC[C@@]4(c5ccc(OC)cc5N(C)[C@H]4[C@@](O)(C(=O)OC)[C@@H]1OC(=O)CCC[P+](c1ccc(OC)cc1)(c1ccc(OC)cc1)c1ccc(OC)cc1)[C@@H]32`, the growth was -61.4% (active).

As to `COc1cc(C2CC(c3ccc(F)cc3)=Nc3c(N)nc(N)nc3N2)ccc1Oc1nc(Nc2ccc(F)cc2)nc(N(C)C)n1` (centres undefined), the growth is 65.7% (inactive). On to `COC(=O)c1c(C(=O)OC)c2ccc3c4ccccc4ccc3n2c1C(=O)OC`, for which the growth is 93.7% (inactive). `C[C@@H]1CN(c2ccc3ncc(C#Cc4cncc(C(=O)Nc5ccc(CN6CCN(C)CC6)c(C(F)(F)F)c5)c4)n3n2)C[C@@H](C)O1`: the growth is -62.6% (active).
